uPA surface inh: inhibitors of cell surface uPA generation; AID 540303; cell surface uPA generation assay, qHTS; hit rate 0.31% among 330,000; Potency, µM (top dose mostly 38.3 µM), inactives show at the highest dose activity change, negative = inhibition, actives largely listed as inhibitors; active means well fitted inhibition curve with a large enough effect; inconclusive means small, poorly fitted or top-dose-only effect; inactive means no such curve, though single readings can be large or run the other way; tested in mouse RAW 264.7 cells; further: on the % scale 0 is the no-effect control and ±100 the full control effect; nearly all actives have a fitted effect of over 55% in size
Rab9 prom act: activates the Rab9 promoter; Potency, µM (doses to about 9.22 µM), for the others: top-dose activation, negative = inhibition, usual class: activators; hit rate 2.8% among 320,000; Huh7 Rab9 promoter-luciferase reporter, luminescence, 24 h; further: % of control where 0% means no effect; nearly all actives have a fitted effect of over 60% in size
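Rab9 promoter-driven luciferase in stably transfected Huh7 cells; 1500 cells/well rested 2 h, exposed to compound in DMSO for 24 h at 37 °C, 5% CO2. Luminescence read 10 min after adding luciferase reagent at ambient temperature.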
FLuc modulator: firefly luciferase modulation, counter-screen for miR-21 project; P08659; purified FLuc, Km substrates, luminescence inhibition; Potency, µM (titrated, usually from 57.5 µM), for inactives: top-dose activity change, negative = inhibition, hits mostly inhibitors; hit rate 6.9% among 360,000; AID 588342;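 further: plate controls were vehicle for no effect and reference inhibitor for full effect; nearly all actives have a fitted effect of over 55% in size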
Target sequence (P08659 whole entry, looked up): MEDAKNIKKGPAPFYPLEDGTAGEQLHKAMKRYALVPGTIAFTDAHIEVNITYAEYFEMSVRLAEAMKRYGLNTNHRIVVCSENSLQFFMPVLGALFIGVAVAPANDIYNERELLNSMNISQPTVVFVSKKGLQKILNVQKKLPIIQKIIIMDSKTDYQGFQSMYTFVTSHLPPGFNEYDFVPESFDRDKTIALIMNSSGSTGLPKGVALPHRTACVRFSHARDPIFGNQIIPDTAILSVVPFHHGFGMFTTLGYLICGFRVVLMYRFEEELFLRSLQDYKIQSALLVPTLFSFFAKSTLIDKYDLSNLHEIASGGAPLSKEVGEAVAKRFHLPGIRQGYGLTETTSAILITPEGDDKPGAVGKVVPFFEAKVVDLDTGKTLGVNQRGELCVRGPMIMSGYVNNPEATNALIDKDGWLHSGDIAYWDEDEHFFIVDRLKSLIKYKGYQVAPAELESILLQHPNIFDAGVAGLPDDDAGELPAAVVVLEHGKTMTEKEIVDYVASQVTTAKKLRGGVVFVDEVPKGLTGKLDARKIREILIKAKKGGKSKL
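Biochemical qHTS of compounds, final roughly 60 µM downward over six points, against 10 nM purified firefly luciferase using Km concentrations of substrates (10 uM D-luciferin, 10 uM ATP) in Tris acetate pH 7.5 buffer; luminescence output.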
ELG1 genotoxic: inducers of genotoxicity in HEK293T ELG1-luciferase cells. Potency, µM (doses to about 46 µM), for the others: at the top dose activity change, positive = activation, usual class: activators. hit rate 1.3% among 330,000. HEK293T ELG1-luciferase reporter, luminescence, 16 h. AID 504466; further: % of control where 0% means no effect; nearly all actives have a fitted effect of over 60% in size
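Genotoxicity was scored as increased ELG1-luciferase reporter signal, measured by ONE-Glo luminescence (30 min, room temperature). Compound or vehicle exposure of the HEK293T reporter cells lasted 16 hr at 37°C.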
SMN2 splice up: SMN2 splice variant enhancement | HEK293 SMN2-luciferase splicing reporter, luminescence, 30-36 h | Potency, µM (series often up to 46.1 µM), for inactives: at the top dose activity change, positive = activation, usual class: activators | hit rate 2.8% among 210,000; further: % of control where 0% means no effect; nearly all actives have a fitted effect of over 55% in size
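HEK293 cells carry an SMN2 […]–luciferase reporter in which exon 7 inclusion puts luciferase in frame. Cells were plated 10-12 h before compound addition, then incubated 30-36 h at 37C. ONE-Glo luminescence was read; sodium butyrate at 4.5 mM final served as control.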
NPC1 prom act: activates the NPC1 promoter. Potency, µM (doses to about 9.22 µM), for the others: at the highest dose activation, actives largely listed as activators. Huh7 NPC1 promoter luciferase reporter, 24 h. hit rate 2.4% among 320,000. AID 485313; further: % of control where 0% means no effect; nearly all actives have a fitted effect of over 60% in size
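Huh7 reporter cells (NPC1 promoter driving luciferase) are dosed with compound for 24 h at 37 °C, 5% CO2; luciferase detection reagent is then added and luminescence measured after 10 min at ambient temperature.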
Active calls of the source: *; ? = inconclusive; / = no result shown; [ ] = dose if it differs, or a comment. Compounds with a hit are over-represented: about 7.3% of the library has one in this group of screens. Unless noted, the call rests on the fitted dose curve; in most records, active means well fitted curve in the direction sought with a large enough effect; inconclusive means small, poorly fitted or top-dose-only effect, or another doubt; inactive means no such curve, though single readings can be large; an effect the other way counts as inactive or inconclusive. Potency means the concentration at half of the fitted maximal effect.

SMILES | uPA surface inh | Rab9 prom act | FLuc modulator | ELG1 genotoxic | SMN2 splice up | NPC1 prom act
Cc1ccc(N=C2CCCN2Cc2ccccc2)c(C#N)c1 | 3.7% | 13.0% | 23.9µM* | -1.4% | -2.9% | 3.4%
CC(C)C(=O)NCCc1c[nH]c2ccccc12 | -7.6% | 0.3% | -6.1% | 1.1% | 1.5% | 6.3%
CSc1ccc(CCNC(=O)c2csc3c2CCCCC3)cc1 | / | / | ? | / | 2.5% | /
Cc1ccc(NC(=O)CN(C)C(=O)CSc2nnc(C(F)(F)F)n2C)cc1 | -2.6% | 5.8% | -2.1% | 3.8% | / | -0.1%
C(=N\N1CCN(c2ccccn2)CC1)/c1ccccn1 | -3.1% | ? | 16.9µM* | ? | / | 22.2%
N#C/C(=C\c1ccc(Cl)cc1)c1nc(-c2cc3c(ccc4ccccc43)oc2=O)cs1 | / | / | -1.1% | / | -5.8% | /
CNC(=O)COc1ncnc2sccc12 | 3.7% | -4.9% | 6.3% | 1.5% | 0.7% | 0.2%
COc1cc(C(=O)N/N=C/c2sc(=O)n(-c3ccccc3)c2Cl)cc(OC)c1OC | -1.6% | -7.6% | 6.01µM* | 6.7% | -4.5% | -4.2%
COc1ccc(C(=O)Nc2ccccc2C(=O)NC(Cc2ccc(O)cc2)C(=O)NNC(=O)c2ccc(C)cc2)cc1 (configuration not stated) | -4.1% | -12.5% | 9.53µM* | ? | -1.1% | -2.9%
Cc1c(Cl)cccc1-n1ncc(C(=O)NCCN2CCN(C)CC2)c1C1CCN(C(=O)OC(C)(C)C)CC1 | / | / | -2.8% | / | / | /
C=CCN1C(=O)C(=O)N(Cc2nc3ccccc3s2)C1=O | -1.7% | 21.3% | 8.49µM* | ? | / | -30.6%
C(=N\Nc1nc2ccccc2[nH]1)/c1c[nH]c2ccccc12 | -2.2% | ? | 7.57µM* | ? | ? | ?
Cn1ccc2cc(-c3ccc4ncnc(NCc5ccc6c(c5)OCO6)c4c3)ccc21 | / | -8.8% | ? | / | / | -2.9%
O=C(Nc1ccc(NC(=O)c2cccs2)cc1)c1ccccc1 | -2.9% | 3.98µM* | -9.5% | ? | / | ?
O=C(O)CNS(=O)(=O)c1cccc(Cl)c1 | 5.3% | -1.5% | 1.9% | -0.5% | / | 0.6%
Cc1oc(-c2ccccc2Cl)nc1CS(=O)(=O)CC(=O)N1CCOCC1 | 16.4% | 3.4% | -0.4% | 0.3% | / | -3.8%
CCOc1ccc(CC(=O)NC2CC(=O)N(c3cccc(F)c3)C2)cc1 (configuration not stated) | / | / | -1.0% | / | / | /
O=C(O)c1cccc(NS(=O)(=O)c2ccc(C3CCCCC3)cc2)c1 | -0.5% | -2.8% | 26.9µM* | 1.8% | 16.7% | -4.3%
CCNC(=O)CCSc1nnc(-c2ccc(O)cc2)o1 | / | / | -17.3% | / | 2.0% | /
O=C(CSc1oc(-c2cccs2)nc1S(=O)(=O)c1ccccc1)Nc1ccc(F)cc1 | / | / | 1.6% | / | -2.0% | /
CCOc1ccc(C(=O)Nc2cccc3cccnc23)cc1 | -1.4% | 0.2% | ? | 11.8% | / | 3.3%
Cc1ccc(Nc2cc(C)nc(-c3ccccc3)n2)cc1 | -4.7% | ? | 21.3µM* | ? | / | ?
O=C(Nc1cccc(C(F)(F)F)c1)c1cc(-c2ccc(Cl)cc2)on1 | / | / | 3.6% | / | -9.1% | /
O=C(C[n+]1ccc(CCSc2ccc(F)cc2)cc1)c1ccccc1 | 1.2% | -2.6% | -10.5% | -1.8% | 2.2% | -6.6%
O=C(Cn1c(=O)c2cc(Cl)ccc2n2nncc12)Nc1ccccc1 | / | / | -7.3% | / | -2.2% | /
SMILES | uPA surface inh | Rab9 prom act | FLuc modulator | ELG1 genotoxic | SMN2 splice up | NPC1 prom act
Cc1cc(C(=O)COC(=O)c2ccccc2O)c(C)n1Cc1cccs1 | / | -39.6% | 0.0849µM* | -10.8% | / | -23.0%
O=C(Oc1ccc2ccccc2c1)C1CCC1 | 1.7% | 0.0% | 23.9µM* | 0.3% | / | -2.0%
CC1CCC/C(=N\NS(=O)(=O)c2ccccc2)C1 (configuration not stated) | 4.9% | 0.4% | -1.7% | -0.2% | / | -1.4%
Cc1cc(C)c(S(=O)(=O)CCC(C)C)c(=O)[nH]1 | 0.3% | 1.1% | 4.9% | 0.6% | / | -0.8%
N#Cc1cc2c(nc1SCc1nc3ccccc3[nH]1)CCC2 | / | 0.708µM* | 1.35µM* | ? | 8.91µM* | 0.316µM*
Cc1ccc(NC(=O)Cn2c(=O)c3ccc(Cl)cc3n3nncc23)cc1 | / | / | -1.1% | / | 0.7% | /
C=CCNc1nc(-c2cc3ccccc3o2)cs1 | -1.8% | 0.631µM* | 0.338µM* | 0.517µM* | 0.562µM* | 1µM*
COc1ccc(NC(=O)COC(=O)c2c3c(nc4ccccc24)CCCC3)cc1 | -1.4% | -4.1% | ? | 4.6% | -29.3% | 3.8%
Cc1ccc2nc(-c3ccncc3)c(Nc3ccccc3)n2c1 | 5.4% | -0.2% | 0.0% | -0.9% | 17.8µM* | -0.6%
CCn1ccc(C(=O)Nc2ncc(C)s2)n1 | ? | 0.794µM* | ? | 0.4% | / | 0.794µM*
Cc1ccc2nc(Nc3nc(CSc4nnc(C)s4)cc(=O)[nH]3)nc(C)c2c1 | -8.9% | -3.4% | 9.53µM* | 5.4% | / | -1.6%
O=C(/C=C/c1ccc(Cl)cc1)c1cccnc1 | -10.7% | -3.7% | 21.3µM* | 14.2% | -8.1% | 1.9%
Nc1c(C(=O)Nc2ccc3c(c2)OCCO3)nnn1Cc1ccc(Cl)cc1 | 2.5% | 0.891µM* | ? | ? | / | 2.24µM*
O=C(CCN1C(=O)/C(=C\c2ccco2)SC1=S)Nc1ccc(C(=O)O)c(O)c1 | -23.1% | -0.8% | 10.7µM* | 0.2%[9.26 µM] | / | -0.5%
CCOc1ccc(S(=O)(=O)n2nc(C)c(S(=O)(=O)N3CCCCCC3)c2C)cc1 | / | / | -9.5% | / | / | /
COc1ccc(NC(=O)Nc2cnccn2)cc1 | ? | 24.2% | ? | 14.6% | / | 24.3%
CCOC(=O)CSc1nc(N)c(C#N)c(-c2ccc(OC)cc2)c1C#N | 0.2% | 3.2% | -1.4% | 6.6% | / | 0.5%
Nc1c(C(=O)NCc2ccc3c(c2)OCO3)nnn1Cc1cccc(F)c1 | -0.4% | 6.9% | -0.4% | 2.5% | / | -3.9%
Cc1cccc(C)c1Nc1c(-c2ccc(Cl)s2)nc2ncccn12 | / | / | -9.6% | / | -9.4% | /
CCOC(=O)Cc1csc(NC(=O)COc2ccc(C)c(C)c2)n1 | 0.8% | 29.8% | ? | ? | / | 16.3%
Cc1ccc(C(=O)NCC(=O)Nc2ccc3c(c2)OCCO3)cc1 | 0.6% | 12.5% | -4.6% | 0.8% | / | -3.5%
Cc1cc(N)n(-c2cc(C)c3ccccc3n2)n1 | -12.8% | ? | 2.69µM* | ? | 11.2µM* | -4.4%
S=C(NCCc1ccccc1)N/N=C/c1cccc(Cl)c1Cl | 0.1% | -2.4% | -0.6% | 5.6% | 16.7% | 0.2%
CCOC(=O)Nc1ccc2nc(Sc3ccc(Cl)cc3)sc2c1 | 1.58µM* | -19.8% | ? | -11.2% | / | -30.7%
Cc1ccc(Cn2c(C(=O)NCc3ccccc3Cl)cc3sccc32)cc1 | / | / | -8.8% | / | 3.0% | /
